Among the data in PubChem BioAssay (Tox21) are outcome and Potency values, retold here.

Assay [1] can be described thus: qHTS RealTime-Glo MT Cell Viability Assay in HEK293 cells - 0 hour (AID 1224880). Note: top concentration of the series differs between compounds; nearly all actives have a fitted effect of over 45% in size. An outline of the steps: (§1)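 Measured as luminescence from the same continuously cultured HEK293 wells at successive time points (0, 8, 16, 24, 32, 40 h) after compound addition. Reagent present from seeding; dosing at 5 h; incubation 37 C.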
On the technique in general: In qHTS, concentration-response curves come from the screen itself.

Assay [2] in a line: A CellTox Green Cytotoxicity Assay to monitor cytotoxicity in HepG2 cells - 0 hour (AID 1224882). Note: nearly all actives have a fitted effect of over 35% in size. In a few lines: (§2)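 Fluorescent DNA-binding dye, 600 HepG2 cells/well, 5 h preincubation then compound in DMSO; same plates read at 0–40 h, 37 C.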
Assay [3] can be described thus: A CellTox Green Cytotoxicity Assay to monitor cytotoxicity in HepG2 cells - 32 hour (AID 1224883). Note: nearly all actives have a fitted effect of over 50% in size. An outline of the steps: as §2
Assay [4] can be described thus: A CellTox Green Cytotoxicity Assay to monitor cytotoxicity in HEK293 cells - 8 hour (AID 1224884). Note: nearly all actives have a fitted effect of over 35% in size. An outline of the steps:
(§3)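 Homogeneous no-lysis format: HEK293 cell suspension mixed with CellTox Green reagent, seeded, incubated 5 h at 37 C/5% CO2, then dosed by pintool with compound in DMSO.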

Assay [5] in a line: qHTS RealTime-Glo MT Cell Viability Assay in HepG2 cells - 16 hour (AID 1224885). Note: nearly all actives have a fitted effect of over 50% in size. In a few lines:
(§4)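 Cells + NanoLuc/prosubstrate dispensed (600 cells/well) → 5 h at 37 C/5% CO2 → compounds in DMSO transferred → 40 h incubation at 37 C, luminescence read at 0, 8, 16, 24, 32, 40 h.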

Assay [6] can be described thus: qHTS RealTime-Glo MT Cell Viability Assay in HEK293 cells - 8 hour (AID 1224887). Note: top concentration of the series differs between compounds; nearly all actives have a fitted effect of over 50% in size. An outline of the steps: as §1
Assay [7] can be described thus: A CellTox Green Cytotoxicity Assay to monitor cytotoxicity in HEK293 cells - 16 hour (AID 1224888). Note: nearly all actives have a fitted effect of over 35% in size. An outline of the steps:
as §3

A short description of assay [8]: qHTS RealTime-Glo MT Cell Viability Assay in HepG2 cells - 0 hour (AID 1224889). Note: nearly all actives have a fitted effect of over 50% in size. In a few lines:
as §4

Assay [9] in a line: A CellTox Green Cytotoxicity Assay to monitor cytotoxicity in HepG2 cells - 8 hour (AID 1224890). Note: nearly all actives have a fitted effect of over 45% in size. An outline of the steps: as §2
Assay [10] is described as follows: qHTS assay to identify small molecule antagonists of the estrogen receptor alpha (ER-alpha) signaling pathway using the BG1 cell line in the presence of 0.1 nM 17-beta-estradiol - cell viability counter screen (AID 1259241). Note: nearly all actives have a fitted effect of over 40% in size. In a few lines:
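Live-cell protease activity (CellTiter-Fluor fluorescence, 30 min) was read in the same wells after VM7Luc4E2 cells had been exposed to compounds with 0.1 nM 17beta-estradiol for 22 hr at 37C.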

The nature of assay [11]: qHTS assay to identify small molecule antagonists of the androgen receptor (AR) signaling pathway using the MDA cell line in the presence of 0.5 nM R1881 - cell viability counter screen (AID 1259242). Note: nearly all actives have a fitted effect of over 45% in size. An outline of the steps: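 Human breast carcinoma MDA-kb2 cells, cultured without CO2, receive compounds alongside 0.5 nM (final) R1881 agonist. After 16 hr at 37C, viability is taken as live-cell protease signal.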

The target of assay [12] is Estrogen receptor (Homo sapiens) (UniProt P03372). Nature of the assay: qHTS assay to identify small molecule antagonists of the estrogen receptor alpha (ER-alpha) signaling pathway using the BG1 cell line in the presence of 0.1 nM 17-beta-estradiol (AID 1259244). Note: nearly all actives have a fitted effect of over 50% in size. In a few lines: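 Seeding of stripped-serum-adapted VM7Luc4E2 cells, 24 h attachment, compound transfer, then 0.1 nM final 17beta-estradiol; after 22 h incubation, ONE-Glo reagent and luminescence reading.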

Assay [13] is described as follows: qHTS assay to identify small molecule HDAC inhibitors (AID 1259364). Note: potency is the fitted concentration of half-maximal effect.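 Note: wild-type HCT-116 cells with endogenous class I/II HDAC activity; nearly all actives have a fitted effect of over 45% in size.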 An outline of the steps:
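After a 2 hr compound incubation (37C, 5% CO2), HCT-116 cells seeded at 1,500/well the day before received HDAC-Glo reagent; signal read as luminescence after 30 min at room temperature.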

A short description of assay [14]: qHTS assay to identify small molecule HDAC inhibitors - cell viability counter screen (AID 1259365). An outline of the steps: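 HCT-116 (wild type), 1,500 cells/well, overnight 37C/5% CO2; compound in DMSO 2hr; CellTiter-Glo 30min RT; luminescence read.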
Assay [15] can be described thus: qHTS assay to identify small molecule agonists of the sonic hedgehog signaling (Shh) pathway - cell viability counter screen (AID 1259366). Note: nearly all actives have a fitted effect of over 50% in size. An outline of the steps:
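CellTiter-Fluor fluorescence read-out, 1 hr at 37C, added after 23hr compound exposure. Cells: 3T3 Gli1-Luc, an NIH/3T3 clone with stably integrated Gli1-Luc reporter, plated 4hr before compound.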

The nature of assay [16]: qHTS assay to identify small molecule antagonists of the sonic hedgehog signaling (Shh) pathway - cell viability counter screen (AID 1259367). Note: nearly all actives have a fitted effect of over 55% in size. An outline of the steps:
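Conditioned medium drove Shh signaling in 3T3 Gli1-Luc cells exposed to compounds at 37C and 5% CO2. Viability was determined from CellTiter-Fluor fluorescence, with reagent incubated 1 hr after 23 hr of treatment.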

The nature of assay [17]: qHTS RealTime-Glo MT Cell Viability Assay in HEK293 cells - 24 hour (AID 1224886). In a few lines:
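Tox21 10K qHTS, HEK293, 600 cells/well, RealTime-Glo reagent co-dispensed with cells; 5 h preincubation, compound by pintool, 37 C, luminescence at 0–40 h.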

Assay [18] can be described thus: A CellTox Green Cytotoxicity Assay to monitor cytotoxicity in HEK293 cells - 32 hour (AID 1224881). Note: nearly all actives have a fitted effect of over 40% in size. An outline of the steps: as §3
Assay [19] is described as follows: qHTS assay to identify small molecule phospholipidosis (PLD) inducers (AID 1259344; active = well fitted curve in the direction sought with a large enough effect; an effect the other way counts as inactive or inconclusive). In a few lines:
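After 4 h attachment on collagen I, HepG2 cells were dosed with compound alongside LipidTOX Red, kept 24 h at 37 C, fixed, and imaged for lamellar phospholipid pits.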

Assay [20] addresses Androgen receptor (Homo sapiens) (UniProt P10275). Nature of the assay: qHTS assay to identify small molecule antagonists of the androgen receptor (AR) signaling pathway using the MDA cell line in the presence of 0.5 nM R1881 (AID 1259243). Note: nearly all actives have a fitted effect of over 50% in size. An outline of the steps: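 Cells: MDA-kb2 (MMTV-luc). Stimulus: 0.5 nM R1881. Time: 16 hr, 37C, no CO2. Detection: ONE-Glo luminescence after 30 min at RT.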

The structures appear in SMILES notation. A number with no mark means an inactive call. Records with an inconclusive call do not appear. Calls of active or inactive are those of the source. Unless noted, calls come from the whole dose curve; as a rule, active = well fitted curve in the direction sought with a large enough effect in the repeat runs; inconclusive = weak or mixed curves; inactive = no such curve, though single readings can be large; an effect the other way counts as inactive or inconclusive.

Estrogen receptor (Homo sapiens), sequence (P03372 whole entry, looked up): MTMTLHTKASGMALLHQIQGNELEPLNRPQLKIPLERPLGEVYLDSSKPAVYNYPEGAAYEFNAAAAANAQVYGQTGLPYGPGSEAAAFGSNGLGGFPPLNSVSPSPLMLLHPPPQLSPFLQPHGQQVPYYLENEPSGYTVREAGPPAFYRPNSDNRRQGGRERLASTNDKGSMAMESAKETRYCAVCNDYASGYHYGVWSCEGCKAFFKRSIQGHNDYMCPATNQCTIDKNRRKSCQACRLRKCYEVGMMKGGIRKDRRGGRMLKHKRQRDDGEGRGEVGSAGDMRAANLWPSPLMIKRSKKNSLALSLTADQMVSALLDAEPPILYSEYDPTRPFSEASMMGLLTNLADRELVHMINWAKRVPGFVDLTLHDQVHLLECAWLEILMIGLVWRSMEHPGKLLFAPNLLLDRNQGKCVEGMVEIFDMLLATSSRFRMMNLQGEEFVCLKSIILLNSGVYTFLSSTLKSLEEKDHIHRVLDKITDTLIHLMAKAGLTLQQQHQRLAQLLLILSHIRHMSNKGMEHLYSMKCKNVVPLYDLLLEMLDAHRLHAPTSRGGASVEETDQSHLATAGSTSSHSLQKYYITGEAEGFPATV
Androgen receptor (Homo sapiens), sequence (P10275 whole entry, looked up): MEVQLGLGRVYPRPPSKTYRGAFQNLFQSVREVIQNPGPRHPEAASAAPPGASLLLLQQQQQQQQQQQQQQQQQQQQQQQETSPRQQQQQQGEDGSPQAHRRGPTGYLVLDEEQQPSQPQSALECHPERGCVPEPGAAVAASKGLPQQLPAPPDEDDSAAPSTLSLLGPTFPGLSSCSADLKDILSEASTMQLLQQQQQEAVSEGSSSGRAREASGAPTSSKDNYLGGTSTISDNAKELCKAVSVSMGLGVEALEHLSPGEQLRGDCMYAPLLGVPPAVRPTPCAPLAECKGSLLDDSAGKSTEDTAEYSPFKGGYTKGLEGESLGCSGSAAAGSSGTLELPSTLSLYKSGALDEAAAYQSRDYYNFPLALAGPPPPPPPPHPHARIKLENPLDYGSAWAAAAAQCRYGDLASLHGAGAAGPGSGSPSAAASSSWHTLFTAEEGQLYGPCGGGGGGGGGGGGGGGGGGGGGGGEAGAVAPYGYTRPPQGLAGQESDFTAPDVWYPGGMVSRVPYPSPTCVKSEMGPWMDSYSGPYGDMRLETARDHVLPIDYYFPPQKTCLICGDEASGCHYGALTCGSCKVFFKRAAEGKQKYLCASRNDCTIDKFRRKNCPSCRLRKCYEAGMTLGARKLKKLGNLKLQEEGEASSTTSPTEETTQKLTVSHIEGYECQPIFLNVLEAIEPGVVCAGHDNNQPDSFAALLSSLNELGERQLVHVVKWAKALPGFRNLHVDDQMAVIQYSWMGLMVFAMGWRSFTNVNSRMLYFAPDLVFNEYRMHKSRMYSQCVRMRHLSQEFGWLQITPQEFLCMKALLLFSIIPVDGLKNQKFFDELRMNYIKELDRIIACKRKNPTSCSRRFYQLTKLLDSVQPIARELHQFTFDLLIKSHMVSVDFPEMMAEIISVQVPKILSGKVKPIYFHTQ

For the compound `CCC(C)(C)C1CCC(OC)CC1` (stereo not given), the compound was called inactive in [1], in assay [5], in [10], in [11], in [12] and in assay [14]. Also, the compound was called inactive in [16]. Moreover, the Potency result in [2], in [3], in assay [4], in assay [6], in assay [7] and in assay [8] was “inactive” each time. Besides, the Potency result in [9], in [13] and in [15] was “inactive” in each case.
`CC(C)CCOC(=O)CC(C)C`: the call in [1], in [5], in assay [10], in [11], in assay [12] and in [14] was inactive. Moreover, the outcome in assay [16] was inactive. Besides, the Potency entry in assay [2], in [3], in [17], in [6], in [8] and in assay [9] was “inactive” throughout. Besides, the Potency result in assay [13] and in assay [15] was “inactive” each time.
Turning to `COc1cc(O)cc(O)c1`, the Potency entry in assay [18], in [2], in assay [3], in [4], in assay [17] and in [6] was “inactive” each time. The Potency entry in assay [7], in assay [8], in assay [9], in assay [19], in [13] and in assay [15] was “inactive” each time. Moreover, the outcome in assay [10], in assay [11], in assay [12] and in [16] was inactive.
As to `CC(C)c1cccc(C(C)C)c1N`, the compound was called inactive in [1], in assay [5], in [10], in assay [11], in assay [14] and in assay [16]. The Potency entry in assay [2], in [4], in assay [17], in assay [6], in assay [7] and in assay [8] was “inactive” throughout. For the same compound, the Potency result in assay [9], in assay [13] and in assay [15] was “inactive” throughout.
For `COC(=O)c1ccc(C(=O)OC)c(C(=O)OC)c1`, the outcome in assay [1], in [5], in [10], in [11], in [14] and in [16] was inactive. In addition, the Potency result in [2], in assay [4], in assay [17], in assay [6], in [7] and in [8] was “inactive” throughout. Moreover, the Potency entry in assay [9] and in assay [15] was “inactive” in each case.
In the case of `Oc1cc(O)c2c(c1)O[C@H](c1ccc(O)c(O)c1)[C@H](O)C2`, the compound was called inactive in assay [1], in assay [10], in [11], in assay [12], in [14] and in assay [16]. The Potency result in [2], in assay [3], in assay [4], in assay [17], in assay [6] and in assay [7] was “inactive” in each case. Also, the Potency result in assay [8], in assay [9], in assay [19], in assay [13] and in assay [15] was “inactive” each time.
Turning to `COc1cccc(OC)c1`, the call in assay [1], in assay [5], in [10], in assay [11], in [14] and in assay [16] was inactive. The Potency result in assay [3], in assay [4], in [17], in assay [6], in [7] and in assay [8] was “inactive” each time. In addition, the Potency result in assay [9], in [13] and in assay [15] was “inactive” each time.
As to `NCCN1CCNC1=O`, the compound was called inactive in assay [1], in [5], in assay [10], in assay [11], in [12] and in assay [14]. Further, in assay [16], the outcome was inactive. The Potency result in assay [3], in assay [4], in assay [6], in assay [7], in assay [8] and in [9] was “inactive” in each case. Moreover, the Potency result in assay [15] is “inactive”.
Take `OCCN1C[C@H](O)[C@@H](O)[C@H](O)[C@H]1CO`: the result in assay [1], in [5], in assay [10], in assay [11] and in assay [16] was inactive. In addition, the Potency result in assay [2], in assay [3], in [4], in assay [6], in assay [7] and in assay [8] was “inactive” in each case. For the same compound, the Potency result in assay [9], in assay [20], in [19] and in assay [13] was “inactive” each time.
`Cc1nc(-c2ccc(OCC(C)C)c(C#N)c2)sc1C(=O)O`: the compound was called inactive in assay [1], in assay [10], in assay [11], in assay [12], in assay [14] and in assay [16]. The Potency result in assay [2], in [3], in [4], in assay [17], in [6] and in assay [7] was “inactive” each time. The Potency result in assay [8], in [9], in assay [20], in [19] and in [15] was “inactive” each time. Besides, the Potency in assay [13] is 335 nM (active).
